# Measurements published in paper PMC12136788.
# Changes are numbered by the printed parent chain. The full ranking holds about 5,800 sequences; the median of “enrichment r” is about 0.54, and the highest 2% start at about 16. The sample as a whole holds a higher share of the highest values than the screen did.
# B1: chr1:17067390:17067767:-|3pUTR|ENSG00000117115|msi1|total|mutant (ssRNA)
# RNA: GGGAGUUCUACAGUCCGACGAUCCCCAACAUGCAAAGCCCACAUUUAAAGGCCAGCCUCUGCCCCUUCAGUGAUGCGCUCUUCCGAAAUGCCAGUCCACUAUAUUCAGAAAUCCGCAGGGCACAAAACUUCCAGCAAGUCACUCAACAGAGGAUUGAGCAUCA
# B2: chr10:32033860:32033975:-|CDS|ENSG00000170759|unk|total|mutant (ssRNA)
# RNA: GGGAGUUCUACAGUCCGACGAUCCACAGUGGAUAAAGAUAUUACUCUUACCAAUGAUAAACCAGCAACCGCAAUUGGAGUUACCGGAAAUUUUACUGAUGCUGAAAGAAGAAAGUGUGAAGAAGAAAUUGCUAAAUUAUACAACAACAGAGGAUUGAGCAUCA
# B3: chr5:171862525:171862626:-|3pUTR|ENSG00000072803|msi1|total|mutant (ssRNA)
# RNA: GGGAGUUCUACAGUCCGACGAUCGACAGUGCAUGGAAAGGACGUUGGCAUCCAAUUGGCACUCCUUCUCCCUUAUUCAAUAUCCGGUUUGAUUUGCCCUUCGCCAUUGUUUCCAAAGAUCAAGGAAUGUCAAUAACAUUUUAACAACAGAGGAUUGAGCAUCA
# B4: ENSG00000124766:be:win_751|CDS|ENSG00000124766|bound_else_gene|NA|bound_elsewhere_windowed (ssRNA)
# RNA: GGGAGUUCUACAGUCCGACGAUCGGCGCCGCCGCCGACCACCACUCGCUGUACAAGGCGCGGACUCCCAGCGCCUCGGCCUCCGCCUCCUCGGCAGCCUCGGCCUCCGCAGCGCUCGCGGCCCCGGGCAAGCACCUGGCGGAGCAACAGAGGAUUGAGCAUCA
# B5: chr18:35263486:35263657:-|CDS|ENSG00000186814|control|control|control (ssRNA)
# RNA: GGGAGUUCUACAGUCCGACGAUCGGAAAUGACAUCCACAGGAGCACUGAAGUCUCUGUCUCUGAAUAGCCCGGUGCAGCCCUUAGAGAACCAGUGCAAGACUGAGACUCAGGAGUCCCAGGCUUUCCAGGAGAGAGGUGAGAACAACAGAGGAUUGAGCAUCA
# B6: chrX:155122998:155123099:+|3pUTR|ENSG00000185515|unk|FALSE|unique (ssRNA)
# RNA: GGGAGUUCUACAGUCCGACGAUCCUACAUACACACAAAUGAAUGCAUGUAAAAUCUGGUGAUACUGAAUAAAGUCUGUGGUCUAGAUAGCAGUAUAAUAUUAUUGUCAAUGUCUUGGAUGUGAAGUUGUGCUAUAGUUACAAACAACAGAGGAUUGAGCAUCA
# B7: chr13:79312715:79312816:-|3pUTR|ENSG00000139746|unk|total|mutant (ssRNA)
# RNA: GGGAGUUCUACAGUCCGACGAUCCCUUGUGAUUUAUUAUAAUGCCGCAGCAUACUUAUAAAAGUGGUCUGUGCUGAGUCAGACCGAGAGCCCAGCCCAUCCGAAACACAUCAUAAUUUAAGAAUAUGAUGCAGAAUGCCCUUACAACAGAGGAUUGAGCAUCA
# B8: chr17:5489330:5489445:+|CDS|ENSG00000167842|unk|FALSE|unique (ssRNA)
# RNA: GGGAGUUCUACAGUCCGACGAUCACGUUGACUUUCUUUGAUGAGCUUCAUAAUGUUGGCAGAGAUCAUGGGACUAGUGAUUUUAGGGAGAGUUUAGUAUCCCUGGUUCAGAACUCCAGAAAACUACAGAACAUUAGAGACAAUCAACAGAGGAUUGAGCAUCA
# B9: chr4:138169334:138169435:-|3pUTR|ENSG00000151012|msi1|total|mutant (ssRNA)
# RNA: GGGAGUUCUACAGUCCGACGAUCCCAUUUCACGCAGAAAAAAAGUCAGCCAGUAAUUAAGAAAAAAAGUGAUGGAGAUUAAGCCGUAUUUUGGCUUAUUUUCCGGACUCAUCAUGAGAAGACACAGUUCCUUUAAUCAGGAAACAACAGAGGAUUGAGCAUCA
# B10: chr13:79312715:79312816:-|3pUTR|ENSG00000139746|unk|FALSE|unique (ssRNA)
# RNA: B7 RNA with C44U, C45A, C83U, C84A, C100U, C101A
# B11: chr4:138169334:138169435:-|3pUTR|ENSG00000151012|msi1|FALSE|unique (ssRNA)
# RNA: B9 RNA with C83U, C84A, C102U, C103A
# B12: chr5:97028609:97028710:+|3pUTR|ENSG00000113441|msi1|total|mutant (ssRNA)
# RNA: GGGAGUUCUACAGUCCGACGAUCUUGCAAAAGCCAAGGUAAAGCCAGGAUCGCUGCCAAGUUGUUUGCACUCUUUGGAGUUCCCGUCCGCUCAGGGCCUGACUGUAUUUUUCAUCCAUCUUUUCUGAAGUGUCUUUGGGCAGUCAACAGAGGAUUGAGCAUCA
# B13: chr15:34983303:34983404:-|CDS|ENSG00000198146|msi1|FALSE|unique (ssRNA)
# RNA: GGGAGUUCUACAGUCCGACGAUCGCUGAAAACAAUUUAAAAAUGCUAAAGAUUCAACAGUGUGUGGUAGCCAACAAACUACCUAGAAACAGGCCAUAUGUUUGCAAUAUUUGUUUUAAGCACUUUGAAACACCAUCAAAAUUACAACAGAGGAUUGAGCAUCA
# B14: ENSG00000160710:stop:overlap|stop_codon|ENSG00000160710|stop_codon|NA|stop_codon (ssRNA)
# RNA: GGGAGUUCUACAGUCCGACGAUCGCUAUGGGAACUGGAUUAGCAAACCCCAGGAGGAAAAGAACUUUUAUCUCUGCCCAGUAUAGUAUGCUCCAGUGACAGAUGGAUUAGGGUGUGUCAUACUAGGGUGUGAGAGAGGUAGGUCAACAGAGGAUUGAGCAUCA
# Target: MSI1 full-length (mouse, UniProt Q61474 1-362)
# Sequence (Q61474 whole entry): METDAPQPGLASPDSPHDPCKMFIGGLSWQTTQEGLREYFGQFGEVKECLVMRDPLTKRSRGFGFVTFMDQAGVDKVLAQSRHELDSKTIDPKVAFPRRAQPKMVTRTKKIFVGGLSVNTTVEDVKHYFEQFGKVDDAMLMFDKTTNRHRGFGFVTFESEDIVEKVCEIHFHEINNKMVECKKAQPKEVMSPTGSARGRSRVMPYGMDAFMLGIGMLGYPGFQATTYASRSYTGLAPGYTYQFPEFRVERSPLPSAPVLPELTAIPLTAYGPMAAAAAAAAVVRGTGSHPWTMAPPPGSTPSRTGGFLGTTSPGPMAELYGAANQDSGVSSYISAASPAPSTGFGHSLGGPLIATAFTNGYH
# Assay: nsRBNS (natural sequence RNA bind-n-seq); RBNS binding buffer (assumed for nsRBNS): 25 mM Tris pH 7.5, 150 mM KCl, 3 mM MgCl2, 0.01% Triton X-100, 500 ug/ml BSA, 20 U/ml SUPERase-In, 4 C; UNK is unkempt and MSI1 is Musashi-1; names of the RNAs are library labels; protein concentration not given here; high values mean tight binding
row,Binder,binding signal
1,B1,0.72 enrichment R
2,B2,0.675 enrichment R
3,B3,0.579 enrichment R
4,B4,0.389 enrichment R
5,B5,0.496 enrichment R
6,B6,2.09 enrichment R
7,B7,1.96 enrichment R
8,B8,1.88 enrichment R
9,B9,0.883 enrichment R
10,B10,17.8 enrichment R
11,B11,19.3 enrichment R
12,B12,0.321 enrichment R
13,B13,0.421 enrichment R
14,B14,1.25 enrichment R
